# Measured values as given in PubChem BioAssay AID1159580 (chemical genetic matrix, 2015).
# In all, about 5,500 compounds went through this assay and about 2,000 (36%) were called active. Roughly 18% stayed inconclusive and do not appear here. Some of the results follow. Unmarked numbers belong to inactive results. Rule as the data show it: active = normalized growth mostly below about 0.91 (no sharp cut-off); inconclusive = no clear call, values can overlap the other calls; inactive = mostly above about 0.92.
# Assay: chemical genetic growth profiling, strain panel (AID 1159580);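 also: tested at 20 µM; growth read once vehicle control cultures reached saturation at 30 °C; 1 = growth at the plate median or of vehicle wells; lower values mean less growth of the strain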
# Settings: growth OD
compound,measurement,setting,value
O=C1C=CC(=O)c2c(O)cccc21,normalized growth,"S. cerevisiae deletion strains, locus YJR043C, strain POL32, stronger effect = lower value",1.01
same,normalized growth,"S. cerevisiae deletion strains, locus YJR066W, strain TOR1, stronger effect = lower value",0.894
same,normalized growth,"S. cerevisiae deletion strains, locus YKL009W, strain mrt4, stronger effect = lower value",0.934
same,normalized growth,"S. cerevisiae deletion strains, locus YKL068W, stronger effect = lower value",0.982
same,normalized growth,"S. cerevisiae deletion strains, locus YKL085W, strain MDH1 (second series), stronger effect = lower value",0.97
same,normalized growth,"S. cerevisiae deletion strains, locus YKL085W, strain MDH1, stronger effect = lower value",0.97
same,normalized growth,"S. cerevisiae deletion strains, locus YKL160W, strain elf1, stronger effect = lower value",1
same,normalized growth,"S. cerevisiae deletion strains, locus YKL190W, strain CNB1, stronger effect = lower value",0.986
same,normalized growth,"S. cerevisiae deletion strains, locus YKR001C, strain vps1, stronger effect = lower value",0.938
same,normalized growth,"S. cerevisiae deletion strains, locus YKR026C, strain gcn3, stronger effect = lower value",0.983
same,normalized growth,"S. cerevisiae deletion strains, locus YKR091W, strain srl3, stronger effect = lower value",0.983
same,normalized growth,"S. cerevisiae deletion strains, locus YLL001W, strain dnm1, stronger effect = lower value",0.968
same,normalized growth,"S. cerevisiae deletion strains, locus YLL026W, stronger effect = lower value",1.01
same,normalized growth,"S. cerevisiae deletion strains, locus YLL041C, strain sdh2, stronger effect = lower value",1
same,normalized growth,"S. cerevisiae deletion strains, locus YLR027C, strain aat2, stronger effect = lower value",0.984
same,normalized growth,"S. cerevisiae deletion strains, locus YLR039C, strain RIC1, stronger effect = lower value",0.699
same,normalized growth,"S. cerevisiae deletion strains, locus YLR058C, strain SHM2, stronger effect = lower value",0.947
same,normalized growth,"S. cerevisiae deletion strains, locus YLR102C, strain apc9, stronger effect = lower value",0.989
same,normalized growth,"S. cerevisiae deletion strains, locus YLR113W, strain HOG1, stronger effect = lower value",0.922
same,normalized growth,"S. cerevisiae deletion strains, locus YLR221C, strain rsa3, stronger effect = lower value",0.947
same,normalized growth,"S. cerevisiae deletion strains, locus YLR258W, strain gsy2, stronger effect = lower value",0.979
same,normalized growth,"S. cerevisiae deletion strains, locus YLR262C, strain YPT6 (second series), stronger effect = lower value",0.727 (active)
same,normalized growth,"S. cerevisiae deletion strains, locus YLR262C, strain YPT6, stronger effect = lower value",0.731
same,normalized growth,"S. cerevisiae deletion strains, locus YLR268W, strain sec22, stronger effect = lower value",0.995
same,normalized growth,"S. cerevisiae deletion strains, locus YLR320W, strain mms22, stronger effect = lower value",0.851 (active)
same,normalized growth,"S. cerevisiae deletion strains, locus YLR330W, strain CHS5, stronger effect = lower value",1
same,normalized growth,"S. cerevisiae deletion strains, locus YLR342W, strain FKS1 (second series), stronger effect = lower value",0.967
same,normalized growth,"S. cerevisiae deletion strains, locus YLR342W, strain FKS1, stronger effect = lower value",0.986
same,normalized growth,"S. cerevisiae deletion strains, locus YLR357W, strain rsc2, stronger effect = lower value",0.964
same,normalized growth,"S. cerevisiae deletion strains, locus YLR370C, strain arc18, stronger effect = lower value",0.979
same,normalized growth,"S. cerevisiae deletion strains, locus YLR384C, strain iki3, stronger effect = lower value",0.957
same,normalized growth,"S. cerevisiae deletion strains, locus YLR418C, strain cdc73, stronger effect = lower value",0.885
same,normalized growth,"S. cerevisiae deletion strains, locus YML016C, strain PPZ1, stronger effect = lower value",0.975
same,normalized growth,"S. cerevisiae deletion strains, locus YML032C, strain rad52, stronger effect = lower value",0.915
same,normalized growth,"S. cerevisiae deletion strains, locus YML120C, strain ndi1, stronger effect = lower value",0.987
same,normalized growth,"S. cerevisiae deletion strains, locus YML124C, strain tub3, stronger effect = lower value",0.993
same,normalized growth,"S. cerevisiae deletion strains, locus YMR058W, strain fet3, stronger effect = lower value",0.983
same,normalized growth,"S. cerevisiae deletion strains, locus YMR078C, strain ctf18, stronger effect = lower value",0.986
same,normalized growth,"S. cerevisiae deletion strains, locus YMR125W, strain sto1, stronger effect = lower value",0.991
same,normalized growth,"S. cerevisiae deletion strains, locus YMR129W, stronger effect = lower value",1.03
same,normalized growth,"S. cerevisiae deletion strains, locus YMR205C, strain PFK2, stronger effect = lower value",0.91
same,normalized growth,"S. cerevisiae deletion strains, locus YMR223W, strain ubp8, stronger effect = lower value",0.966
same,normalized growth,"S. cerevisiae deletion strains, locus YMR231W, strain pep5, stronger effect = lower value",0.975
same,normalized growth,"S. cerevisiae deletion strains, locus YMR307W, strain GAS1, stronger effect = lower value",0.944
same,normalized growth,"S. cerevisiae deletion strains, locus YNL067W, strain RPL9B, stronger effect = lower value",0.979
same,normalized growth,"S. cerevisiae deletion strains, locus YNL071W, strain lat1, stronger effect = lower value",0.897 (active)
same,normalized growth,"S. cerevisiae deletion strains, locus YNL153C, strain GIM3, stronger effect = lower value",0.964
same,normalized growth,"S. cerevisiae deletion strains, locus YNL183C, strain NPR1, stronger effect = lower value",0.932
same,normalized growth,"S. cerevisiae deletion strains, locus YNL209W, strain ssb2, stronger effect = lower value",0.983
same,normalized growth,"S. cerevisiae deletion strains, locus YNL233W, strain BNI4, stronger effect = lower value",0.996
same,normalized growth,"S. cerevisiae deletion strains, locus YNL248C, strain rpa49, stronger effect = lower value",1.08
same,normalized growth,"S. cerevisiae deletion strains, locus YNL250W, strain rad50, stronger effect = lower value",0.987
same,normalized growth,"S. cerevisiae deletion strains, locus YNL271C, strain bni1, stronger effect = lower value",0.982
same,normalized growth,"S. cerevisiae deletion strains, locus YNL298W, strain CLA4, stronger effect = lower value",0.998
same,normalized growth,"S. cerevisiae deletion strains, locus YNL307C, strain MCK1, stronger effect = lower value",0.994
same,normalized growth,"S. cerevisiae deletion strains, locus YNL322C, strain KRE1 (second series), stronger effect = lower value",1.01
same,normalized growth,"S. cerevisiae deletion strains, locus YNR049C, strain mso1, stronger effect = lower value",0.993
same,normalized growth,"S. cerevisiae deletion strains, locus YNR052C, strain pop2, stronger effect = lower value",1.01
same,normalized growth,"S. cerevisiae deletion strains, locus YOL012C, strain htz1",1.06
same,normalized growth,"S. cerevisiae deletion strains, locus YOL147C, strain pex11, stronger effect = lower value",0.994
same,normalized growth,"S. cerevisiae deletion strains, locus YOR001W, strain rrp6, stronger effect = lower value",0.966
same,normalized growth,"S. cerevisiae deletion strains, locus YOR061W, strain CKA2, stronger effect = lower value",0.947
same,normalized growth,"S. cerevisiae deletion strains, locus YOR069W, strain VPS5, stronger effect = lower value",0.981
same,normalized growth,"S. cerevisiae deletion strains, locus YOR070C, strain gyp1, stronger effect = lower value",0.993
same,normalized growth,"S. cerevisiae deletion strains, locus YOR080W, strain dia2, stronger effect = lower value",0.971
same,normalized growth,"S. cerevisiae deletion strains, locus YOR083W, strain WHI5, stronger effect = lower value",0.99
same,normalized growth,"S. cerevisiae deletion strains, locus YOR106W, strain vam3, stronger effect = lower value",0.91
same,normalized growth,"S. cerevisiae deletion strains, locus YOR136W, strain idh2, stronger effect = lower value",0.993
same,normalized growth,"S. cerevisiae deletion strains, locus YOR144C, strain elg1, stronger effect = lower value",0.988
same,normalized growth,"S. cerevisiae deletion strains, locus YOR184W, strain ser1, stronger effect = lower value",0.984
same,normalized growth,"S. cerevisiae deletion strains, locus YOR231W, strain MKK1, stronger effect = lower value",0.964
same,normalized growth,"S. cerevisiae deletion strains, locus YOR265W, strain rbl2, stronger effect = lower value",0.966
same,normalized growth,"S. cerevisiae deletion strains, locus YOR270C, strain vph1, stronger effect = lower value",0.775 (active)
same,normalized growth,"S. cerevisiae deletion strains, locus YOR290C, strain snf2, stronger effect = lower value",0.989
same,normalized growth,"S. cerevisiae deletion strains, locus YOR316C, strain cot1, stronger effect = lower value",0.99
same,normalized growth,"S. cerevisiae deletion strains, locus YPL051W, strain arl3, stronger effect = lower value",0.97
same,normalized growth,"S. cerevisiae deletion strains, locus YPL078C, strain atp4, stronger effect = lower value",0.974
same,normalized growth,"S. cerevisiae deletion strains, locus YPL106C, strain sse1, stronger effect = lower value",0.881
same,normalized growth,"S. cerevisiae deletion strains, locus YPL240C, strain hsp82, stronger effect = lower value",0.973
same,normalized growth,"S. cerevisiae deletion strains, locus YPL241C, strain CIN2, stronger effect = lower value",0.987
same,normalized growth,"S. cerevisiae deletion strains, locus YPL256C, strain CLN2, stronger effect = lower value",0.94
same,normalized growth,"S. cerevisiae deletion strains, locus YPR119W, strain clb2, stronger effect = lower value",0.992
same,normalized growth,"S. cerevisiae deletion strains, locus YPR141C, strain kar3, stronger effect = lower value",0.982
same,normalized growth,"S. cerevisiae deletion strains, locus YPR163C, strain tif3, stronger effect = lower value",1.01
same,normalized growth,"S. cerevisiae deletion strains, locus YPR167C, strain met16, stronger effect = lower value",1
same,normalized growth,"S. cerevisiae deletion strains, strain wtn01, stronger effect = lower value",1.04
same,normalized growth,"S. cerevisiae strains, strain wild type, stronger effect = lower value",0.987
